# Source: PubChem BioAssay AID686978 (National Center for Advancing Translational Sciences (NCATS), 2013)
# The whole screen tested about 420,000 compounds, of which about 64,000 (15%) were called active. About 27% were inconclusive and are not listed. The call rests on the fitted dose curve; in most records, active means well fitted inhibition curve with a large enough effect; inconclusive means small, poorly fitted or top-dose-only effect; inactive means flat fitted curve, though single readings scatter. A selection follows.
# Experiment: qHTS for Inhibitors of human tyrosyl-DNA phosphodiesterase 1 (TDP1): qHTS in cells in absence of CPT; further: nearly all actives have a fitted effect of over 55% in size
# Conditions: DT40 Tdp1-/- hTDP1 cells, no CPT, ATP luminescence, 48 h; activity change, negative = growth inhibition: at 46.2 µM (top of the series)
# Summary of the method: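 Seeded 400 DT40-hTDP1 cells/well (vehicle DMSO, no 20 nM CPT); pinned compounds; ≥48 hr at 37 °C; CellTiter-Glo luminescence as viability measure.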
# On the % scale 0 is the no-effect control and ±100 the full control effect; potency means the concentration at half of the fitted maximal effect.
Structure (SMILES),"activity change, negative = growth inhibition",Potency
Cc1ccc(C)c(OCC(=O)Nc2sc3c(c2C#N)CCCC3)c1C,–,9.2 µM (active)
CC(C)N(C(=O)Cn1cc(SCC(=O)N2CCCC2)c2ccccc21)C(C)C,4.08% (inactive),–
COC(=O)c1sc(-c2ccc(C(C)(C)C)cc2)cc1NC(=O)/C=C/C(=O)O,–,4.61 µM (active)
CCNCCCNCCCNCCCNCC,–,3.76 µM (active)
O=C(NCc1ccccc1)c1onc(CSc2ccncc2)c1C(=O)NCc1ccccc1,-12.6% (inactive),–
NC(=O)Cn1c(=O)oc2ccccc21,-3.28% (inactive),–
Cn1nccc1NS(=O)(=O)c1ccc(F)cc1,-11.8% (inactive),–
COc1cc(OC)cc(C(=O)NNC(=O)CNC(=O)c2ccc(Br)o2)c1,-1.82% (inactive),–
CCc1ccc(C(=O)COC(=O)c2ccco2)cc1,13.7% (inactive),–
O=C(CN1C(=O)CSc2ncccc21)N1CCOCC1,0.179% (inactive),–
COCCn1c(SCC(=O)Nc2cc(OC)ccc2OC)nc2c(c1=O)SC(C)C2 (stereo not drawn),–,13 µM (active)
CNC(=S)N1CCN(c2ccccn2)CC1,0.242% (inactive),–
CC(=O)NCCc1nc2cc(NC(=O)c3ccccc3)ccc2n1C,11% (inactive),–
CCOC(=O)Nc1ccc2c(c1)N(C(=O)CCN1CCN(CCO)CC1)c1ccccc1CC2,-1.78% (inactive),–
CCN(CCCNC(=O)C1CCN(S(=O)(=O)c2cnc[nH]2)CC1)c1ccccc1,-18.9% (inactive),–
Cc1oc2ncn(CC(C)C)c(=O)c2c1C(=O)N1CCN(c2ccccc2F)CC1,-26.2% (inactive),–
COc1ccc(CCNC(=O)C(=O)NCC2CCNCC2)cc1OC,-6.66% (inactive),–
O=S(=O)(Nc1ccc(-c2ccc(N3CCOCC3)nn2)cc1)c1cc(Cl)ccc1Cl,-11.9% (inactive),–
CCOc1ccc(S(=O)(=O)N2CCCCCC2)c2ccccc12,-29.8% (inactive),–
CCOC(=O)C1CCCN(C(=O)Cn2ncc3c(C)n(Cc4ccc(F)cc4)c(C)c3c2=O)C1 (stereo not drawn),–,16.4 µM (active)
COc1ccc2nc(N3CCN(C(=O)c4ccc([N+](=O)[O-])o4)CC3)sc2c1,–,20.6 µM (active)
COC(=O)C1=C(C)N=C2SC(C)C(=O)N2C1/C=C/c1ccccc1 (stereo not drawn),-13.3% (inactive),–
CCN1C(=O)C(CC(=O)Nc2cc(C)ccc2C)SC1=Nc1ccc(S(N)(=O)=O)cc1 (stereo not drawn),-22.5% (inactive),–
CC(C)NC(=O)Nc1cccc2c1O[C@@H](CN(C)S(=O)(=O)c1ccc(F)cc1)[C@@H](C)CN([C@H](C)CO)C2=O,-21.8% (inactive),–
CCS(=O)(=O)c1ccc(C(=O)NC)c(Cl)c1Cl,2.49% (inactive),–

Structure (SMILES),"activity change, negative = growth inhibition",Potency
Cc1ccc(CNC(=O)CCC(=O)N2Cc3ccccc3Oc3ncccc32)cc1,-21.9% (inactive),–
Clc1ccc(C=NC23CN4CN(CN(C4)C2)C3)cc1,5.74% (inactive),–
COc1ccc(C2=NC3(CCCCC3)N(CC(=O)Nc3ccc(C(C)C)cc3)C2=O)cc1,–,20.6 µM (active)
CCOc1ccc(CCNC(=O)Nc2ccccc2)cc1OCC,-29.6% (inactive),–
COCCCn1c(SCC(=O)Nc2oc(C)c3c(C)n[nH]c(=O)c23)nc2sc3c(c2c1=O)CCC3,-22.9% (inactive),–
CCC(C)N(C(=O)CSc1nnnn1-c1ccccc1OC)C1CCS(=O)(=O)C1 (stereo not drawn),15.2% (inactive),–
CCOc1ccccc1NC(=O)NC1CCCCCCC1,7.99% (inactive),–
COCCNC(=O)C1CCCN(Cc2ccccc2Cl)CC1 (stereo not drawn),-3.91% (inactive),–
CCCCN1CC(CO)Oc2cccc(F)c2S1(=O)=O (stereo not drawn),-19.8% (inactive),–
Cc1ccc(OCCC(=O)Nc2ccc(S(=O)(=O)Nc3nccs3)cc2)cc1,22.2% (inactive),–
Cc1cc(C)c(C)c(S(=O)(=O)Nc2ccc(O)cc2)c1C,–,11.6 µM (active)
Cc1ccnc(NS(=O)(=O)c2ccc(NC(=O)c3ccc(S(=O)(=O)N(C)C)cc3)cc2)n1,-2.78% (inactive),–
O=S(=O)(NCCCN1CCOCC1)c1ccc(F)c(Cl)c1,17.3% (inactive),–
CCN(CC)S(=O)(=O)c1cccc(C(=O)NCC(=O)OCC(=O)NCc2ccccc2)c1,-25.2% (inactive),–
CCCNC(=O)C1(C)CCN(C(=O)c2cc(F)ccc2C)C1 (stereo not drawn),-12.5% (inactive),–
O=C(O)c1cscn1,4.68% (inactive),–
COc1cccc(C(C(=O)NC2CCCC2)N(C(=O)c2ccco2)c2cccc(C(C)=O)c2)c1OC (stereo not drawn),-19.3% (inactive),–
Cc1cccc(NC(=S)Nc2ccc(Br)cc2)c1,–,16.4 µM (active)
Cc1ccc(CNC(=O)Cc2cn(C)c3ccccc23)cc1,-10.4% (inactive),–
COC(=O)c1ccc(C2C(Oc3ccccc3C)C(=O)N2CCc2ccc(OC)c(OC)c2)cc1 (stereo not drawn),–,14.6 µM (active)
Cc1cc(OC(=O)c2ccc(OC(C)C)cc2)c([N+](=O)[O-])c(=O)[nH]1,-21.1% (inactive),–
COc1ccc(OC)c(CN2CCN(C(=O)CNC(=O)c3cc(C)cc(C)c3)CC2)c1,-16.9% (inactive),–
NC(=O)[C@H]1CC2(CC(c3cccc(NC(=O)[C@H]4CCC(=O)N4)c3)=NO2)CN1C(=O)c1ccccc1C(=O)c1ccccc1 (stereo partly drawn),7.54% (inactive),–
COc1cc2ccccc2cc1C(=O)Nc1nc(C)c(C(C)=O)s1,-13.2% (inactive),–
COc1ccc(NC(=O)CCCc2nnc3n(CCC(C)C)c(=O)c4sccc4n23)c(OC)c1,-34.1% (inactive),–

Structure (SMILES),"activity change, negative = growth inhibition",Potency
COCCC(=O)Nc1ccc2c(c1)CN(C(=O)CCOC)CC2,-6.12% (inactive),–
CCOC(=O)c1ccc(NC(=O)CSc2nnc(COc3ccccc3OC)n2C)cc1,-2.75% (inactive),–
CSc1nccc(NC(=O)c2ccc(C(C)(C)C)cc2)n1,–,7.31 µM (active)
COc1cccc(OC)c1C(=O)Nc1ccc2c(c1)n(C)c(=O)n2C,17.7% (inactive),–
Cc1ccc(/C=C(\C#N)C(=O)Nc2cccc3ncccc23)o1,–,25.9 µM (active)
Cc1ccccc1C(=O)Nc1ccccc1Sc1ccccc1,-4.96% (inactive),–
CC(=O)CC[C@@H](C)O[C@@H]1OC(C)[C@H](O)CC1O (stereo partly drawn),-3.14% (inactive),–
CCc1cccc(NC(=O)C2CCCN(S(=O)(=O)c3ccc4[nH]c(=O)ccc4c3)C2)c1 (stereo not drawn),-3.92% (inactive),–
Cc1ccc(NC(=O)CN(C)S(=O)(=O)c2cnc[nH]2)cc1C,-7.33% (inactive),–
COc1ccc(-c2ccc(C(=O)NCCN3CCOCC3)c3occc23)c(C)c1,–,20.6 µM (active)
Cc1ccc(C)c(S(=O)(=O)N2CCCOC2CNC(=O)C(=O)NC2CCCCC2)c1 (stereo not drawn),-23% (inactive),–
COc1cc(C(=O)N2CCOC23CCN(Cc2ccccc2)CC3)cc(OC)c1OC,-18.3% (inactive),–
Cc1cccc(Nc2nnc(SCC(=O)c3c(N)n(C4CC4)c(=O)[nH]c3=O)s2)c1C,–,11.6 µM (active)
CC(C)(C)c1ccc(C(=O)NCc2ccco2)cc1,-25.6% (inactive),–
COc1ccccc1CC(NC(C)=O)C(=O)NC1CCN(C(=O)Nc2ccccc2Cl)CC1 (stereo not drawn),1.02% (inactive),–
CN1C(=O)c2ccc(C(=O)Nc3ccc(Br)cn3)cc2C1=O,12.5% (inactive),–
CC(=O)Nc1cccc(-c2cc(NC=O)c3ncc(-c4ccc(F)c(Cl)c4)n3c2)c1,–,16.4 µM (active)
CCS(=O)(=O)Nc1ccc(C2=NN(C(C)=O)C(c3cccs3)C2)cc1 (stereo not drawn),–,5.8 µM (active)
CNCC(O)CN1CCN(c2ccccc2OC)CC1 (stereo not drawn),-16% (inactive),–
O=C1c2ccccc2C(=O)N1CCCc1nc(-c2ccccc2)no1,-6.95% (inactive),–
Cn1cccc1C(=O)N1CCC2(CC1)CN(c1cccc(-c3ccccc3)c1)C2,–,16.4 µM (active)
CCOC(=O)C1(S(=O)(=O)c2ccc(Cl)cc2)CCN(Cc2ccccc2)CC1,-22% (inactive),–
Cc1csc(NC(=O)Nc2ccccc2[N+](=O)[O-])n1,-20.3% (inactive),–
CSc1cc(C)n(-c2ccccc2C)c(=S)c1C(C)=O,-2.36% (inactive),–
COc1ccc(C(=O)Nc2ccc3c(c2)OCO3)cc1OC,-25.8% (inactive),–

Structure (SMILES),"activity change, negative = growth inhibition",Potency
Cc1ccc2cccc(O)c2[n+]1[O-],-8.39% (inactive),–
Cc1ccc(F)cc1NC(=O)c1cccc(N(C)C)c1,-1.61% (inactive),–
CN=c1scc(-c2cc(OC)ccc2OC)n1/N=C/c1c(C)[nH]c2ccccc12,–,16.4 µM (active)
CC12CCC(C(=O)N(NC(=O)c3ccccc3O)C1=O)C2(C)C (stereo not drawn),–,18.4 µM (active)
CCn1c(SCc2ccc(C)cc2)nnc1-c1nn(-c2ccccc2)ccc1=O,-27.9% (inactive),–
CC(C)(C)SCCNC(=O)c1cccc([N+](=O)[O-])c1,-20.7% (inactive),–
CCNC(=O)NC(=O)C(C)OC(=O)C1CCN(S(=O)(=O)c2ccccc2F)CC1 (stereo not drawn),-0.61% (inactive),–
O=C(OCCOCn1cc(Br)c(=O)[nH]c1=O)c1ccccc1,-9.32% (inactive),–
CC(=O)c1ccc(N2CCN(S(=O)(=O)c3c(C)[nH]c(=O)[nH]c3=O)CC2)cc1,-2.01% (inactive),–
Cc1ccc2nc(COc3ccc(NC(=O)COc4ccccc4F)cc3)cc(=O)n2c1,2.2% (inactive),–
Cc1ccc(C(=O)NCC(=O)OCC(=O)NC2CCCCCCC2)cc1,8.07% (inactive),–
CCC1(CC)NC(=O)N(CC(=O)OCC(=O)Nc2ccc(C(F)(F)F)cc2)C1=O,-10.4% (inactive),–
CCCS(=O)(=O)C(=C1Nc2ccccc2N1)S(=O)(=O)CCC,-3.88% (inactive),–
COc1cc(NS(=O)(=O)c2ccc3ccccc3c2)c2ncccc2c1,–,7.31 µM (active)
CCN(CC)CCC(c1ccc2c(c1)OCO2)c1c(OC)cc(OC)c2c(-c3ccccc3)cc(=O)oc12 (stereo not drawn),–,20.6 µM (active)
O=C1CC2(CCCC2)C(=O)N1CN1CCN(S(=O)(=O)c2ccc(F)cc2F)CC1,-2.62% (inactive),–
CC(C)C(C)NC(=O)COc1ncnc2ccccc12 (stereo not drawn),2.12% (inactive),–
CCN(CC)CCNC(=O)CN1N=C(c2ccc(OC)cc2)CCC1=O,-5.02% (inactive),–
CN=C1SC(C(=O)O)CC(=O)N1C (stereo not drawn),1.26% (inactive),–
CCc1noc(C)c1C(=O)N1CCCC(N2CCN(c3ccc(F)cc3)CC2)C1 (stereo not drawn),-6.06% (inactive),–
COc1ccc(CCNC2=C(Cl)C(=O)N(Cc3ccccc3)C2=O)cc1OC,–,20.6 µM (active)
CCCN=C1N(C)C[C@@H]2[C@@H]3C(=O)N(Cc4ccccc4)C(=O)[C@@H]3[C@](C)(C(=O)OC)N12,2.25% (inactive),–
O=C(CCNS(=O)(=O)c1ccccc1)NCCCc1ccccc1,15.1% (inactive),–
